The source of these data is PubChem BioAssay AID624351 (Southern Research Specialized Biocontainment Screening …, 2012).

SMILES strings stand for the structures. Screen size: about 2,400 compounds; about 1,400 (58%) were called active. So high a share suggests a set chosen from earlier hits. The list shows a part of the results. Unmarked numbers belong to inactive results.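 How the source made its calls: active means inhibition of 30% or more at any tested dose; inconclusive means primary hits over the limit that were never retested; inactive means the rest.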

A short description of the experiment: coupled detection enzyme interference, dose response, artefact control for MgcRacGAP inhibitor project, biochemical, coupled enzyme counter-screen (AID 624351).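 Further: signal is the ADP detection kit reading of free GDP without any GAP enzyme.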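 On inhibition: 0% = median positive control wells and 100% = median negative control wells.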 The note with it: ADP Hunter coupled enzyme counter-screen, fluorescence, no MgcRacGAP; series mostly up to 80 µM; inhibition: at the top concentration.
Take `Oc1ccc(CCc2ccccn2)cc1`: the half-inhibitory concentration (IC50) was 44.9 µM (active). In the case of `CC1(C)Nc2cccc3cccc(c23)N1`, the half-maximal inhibitory concentration (IC50) was 31.9 µM (active). With `CCOC(=O)c1c(-c2ccccc2)csc1NC(=O)C(C)NCCCN1CCOCC1` (stereo not drawn), the “inhibition” value is 22.2%.

For the molecule `COc1ccccc1NS(=O)(=O)c1ccc(C)c(C(=O)N2CCN(c3ccc(O)cc3)CC2)c1`, the IC50 is 23.6 µM (active). Turning to `O=C(CN1CCN(c2ccccn2)CC1)Nc1ccc(F)cc1`, the “inhibition” value was 25.8%.

As for `CC1CCCC(N2CCN(C(=O)c3ccc([N+](=O)[O-])cc3)CC2)C1` (stereo not drawn), the “inhibition” value is -14.3%. As to `Brc1csc(C=Nc2ccc3c(c2)OCCOCCOCCOCCO3)c1`, the IC50 is 70.1 µM (active). Same read-out and setting: the result for `Oc1ccc(N2CCN(C(=S)NCCc3ccccc3)CC2)cc1` reads 32.2 µM (active). For `O=C(Nc1ccc(Oc2nnc(-c3ccccc3)c3ccccc23)cc1)c1ccccc1`, the “inhibition” value was 6.04%. The same measure, in the same setting: the result for `Cc1ccc(S(=O)(=O)N2CCCCC2)cc1NC(=O)CNCc1ccco1` reads 18.3%.

Take `O=c1c2cc(F)ccc2sn1-c1ccccc1`: the “inhibition” value was 22.1%. `COc1cc(CN2CCC(C(=O)NC3CCCC3)CC2)ccc1O`: the “inhibition” value was 15.2%. Consider `Cc1ccc(CNc2ccc(N3CCOCC3)cc2)s1`, for which the 50% inhibitory concentration (IC50) was 11.7 µM (active). Still for that read-out and setting: the result for `Cc1c(-c2ccccc2)sc(N)c1C(=O)N1CCOCC1` reads 41.6 µM (active); that for `Cc1ccnc(Nc2nc(-c3ccc(O)c(O)c3)cs2)c1`, 61 µM (active). For `COc1ccc(/C=C2\C(=O)NC(=O)c3ccccc32)cc1OC`, the “inhibition” value is -4.57%. With `N#CC1=C(S)N(c2ccccc2)C2(CCCCC2)NC1=O`, the “inhibition” value is -2.39%. On the same count and under the same terms, the result for `Brc1ccccc1OCCCCCN1CCOCC1` reads 15.5%; that for `Cc1cccc(CN2CCN(C(C)C(=O)NC(C)c3ccccc3)CC2)c1` (stereo not drawn), 27.7%.

As to `Cc1ccn2c(NC3CCCC3)c(-c3ccncc3)nc2c1`, the IC50 was 49 µM (active).

On to `COc1ccc(Br)cc1CNc1ccc(O)cc1`, for which the half-maximal inhibitory concentration (IC50) was 54 µM (active). Same read-out and setting: the result for `Oc1ccc(N2CCN(c3ccnc4cc(Cl)ccc34)CC2)cc1` reads 53.3 µM (active); that for `COc1cc(/C=N/NC(=O)c2cccc(N3CCCC3=O)c2)ccc1O`, 34.1 µM (active). As for `O=S(=O)(O)c1cc(O)c2ccc(Nc3ccccc3)cc2c1`, the “inhibition” value is 14.1%. For `CCOc1cc(/C=N/NC(=O)C2CCCC2)ccc1O`, the half-inhibitory concentration (IC50) is 51.3 µM (active). On to `CCc1nc(Nc2ccc(N3CCN(C(C)=O)CC3)cc2)c2oc3ccccc3c2n1`, for which the IC50 is 40.2 µM (active).

As for `O=C1/C(=C\c2ccc(Cl)c(Cl)c2)CN(C(=O)CCN2CCOCC2)C/C1=C/c1ccc(Cl)c(Cl)c1`, the “inhibition” value is 1.77%. On the same count and under the same terms, the figure for `O=C(O)c1ccc(COc2ccccc2C=C2C(=O)c3ccccc3C2=O)cc1` is -2.14%. Take `O=C(c1ccc(OCCN2CCCCC2)cc1)c1c(-c2ccc(O)cc2)sc2cc(O)ccc12`: the concentration for half-maximal inhibition (IC50) was 31.6 µM (active). On the same count and under the same terms, the figure for `COc1cc(/C=N/NC(=O)CCc2ccccc2)ccc1O` is 29.9 µM (active). On the same count and under the same terms, the figure for `Nc1ccc(-c2nc3ccc(N)cc3o2)cc1` is 44.4 µM (active); for `O=C(Nc1ccc(O)cc1)c1ccc(C(=O)c2ccccc2)o1` it is 26.1 µM (active). In the case of `CN(C)c1ccc(N=C/C=C2\N(C)c3ccccc3C2(C)C)cc1`, the IC50 is 12.4 µM (active). On to `CCCCn1c(SCC(=O)c2ccc(O)c(O)c2)nc2ccsc2c1=O`, for which the 50% inhibitory concentration (IC50) is 45.9 µM (active).

`COc1cc2[nH]c(=S)nc(Nc3ccc(NC(C)=O)cc3)c2cc1OC`: the “inhibition” value is 4.2%.

In the case of `NNc1cc([N+](=O)[O-])cc2c1C(=O)N(Cc1ccccc1)S2=O` (stereo not drawn), the “inhibition” value was -2.56%.

With `COc1cc(/C=N/NC(=O)CC(=O)NC2CCCCC2)ccc1O`, the half-inhibitory concentration (IC50) is 55.1 µM (active).

Turning to `Nc1ccc2c(c1)Nc1ccccc1CC2`, the concentration for half-maximal inhibition (IC50) is 37.8 µM (active). As to `Oc1ccc(/C=N/Nc2nccnc2Cl)c(O)c1`, the 50% inhibitory concentration (IC50) is 12.8 µM (active). Turning to `Cc1cccn2c(CNC3CCCc4ccccc43)c(C(=O)N3CCCCC3)nc12` (stereo not drawn), the “inhibition” value is -1.5%. With `Nc1cc2c(cc1N)-c1ccccc1C2`, the IC50 was 55.6 µM (active).

On to `CC(=O)N1CCN(c2ccc(NCc3ccc(F)cc3)cc2)CC1`, for which the 50% inhibitory concentration (IC50) was 10.9 µM (active). Regarding `c1ccc(CCNCCCOc2cccc3ccccc23)cc1`, the “inhibition” value was 17.6%.

Take `O=C(NN=Cc1ccc(O)cc1)c1ccccc1NS(=O)(=O)c1cccs1`: the IC50 is 75.6 µM (active). Take `O=C(c1ccccc1F)N1CCN(Cc2ccc3c(c2)OCO3)CC1`: the “inhibition” value is 15.9%. Turning to `COc1cc(/C=N/NC(=O)CCN2CCCCC2)ccc1O`, the IC50 is 34.3 µM (active). For `CC1NC(C)c2c(ccc3ccccc23)O1` (stereo not drawn), the “inhibition” value was 20.8%. In the case of `COc1ccc(NC(C)c2cc(Cl)ccc2O)cc1` (stereo not drawn), the IC50 was 61.5 µM (active). Same read-out and setting: the result for `COc1cc(OC)c(OC)cc1/C=N/N(C)c1ccccc1` reads 56.4 µM (active).

As to `O=C(CC(c1ccccc1)c1ccccc1)Nc1ccc(O)cc1`, the IC50 was 56.5 µM (active).

Consider `CC1=C/C(=C(/c2cc(C)c(O)c(Br)c2)c2ccccc2S(=O)(=O)O)C=C(Br)C1=O`, for which the IC50 was 62.4 µM (active). Turning to `C=C1c2c(Cl)ccc(O)c2C(O)=C2C(=O)[C@]3(O)C(O)=C(C(N)=O)C(=O)[C@@H](N(C)C)[C@@H]3[C@@H](O)C12` (stereo partly drawn), the “inhibition” value was -12.8%.

Consider `C=CCc1c(C)nc(-c2ccccc2)nc1Nc1ccc(O)cc1`, for which the half-maximal inhibitory concentration (IC50) was 41.3 µM (active). Turning to `CCN(CC)c1ccc(N=Cc2ccccc2[N+](=O)[O-])cc1`, the IC50 is 27.2 µM (active). Same read-out and setting: the figure for `Cc1ccc2c(c1)[nH]c1c(N3CCN(Cc4ccccc4)CC3)ncnc12` is 45.1 µM (active). With `COc1cc(C2NC(=O)C(C#N)=C(Nc3cccc(C)c3)S2)ccc1O` (stereo not drawn), the “inhibition” value was 17.9%. Same read-out and setting: the result for `CC(C1SC(=S)NC1=O)C1SC(=S)NC1=O` (stereo not drawn) reads -10.8%. For `CCC(CC)N1CCN(C(=O)c2cccc(Cl)c2)CC1`, the “inhibition” value was 16.6%.
